Measurements: PubChem BioAssay
Active and inactive are the calls of the source. Unless noted, the rule behind the calls is not given here.

Experiments:
[1] = test system: XIP peptide (Xip251-270) binding; test: XIP fragment 251-270 binding compounds – biochemical, small-molecule microarray, fluorescence 635/667 nm, 0.1 µg/mL protein, primary screen (AID 1182); conditions: fluorescent protein binding, 635 nm, higher = more signal, called active from +8 up or from −8 down
[2] = test system: XIP peptide (Xip251-270); test: compounds binding XIP fragment 251-270 – biochemical, small-molecule microarray, fluorescence 635/667 nm, 0.5 µg/mL protein, primary screen (AID 1183); conditions: fluorescence 635 nm, higher = more signal
[3] = blood-stage malaria parasite viability loss – strain 3D7, DAPI fluorescence, 100 nL, primary screen (AID 1184);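 note: parasites grown inside human red blood cells in medium with human serum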; conditions: P. falciparum 3D7 growth, 3 d, higher = more signal
[4] = target: Homeobox protein Hox-A13 (Mus musculus) (UniProt Q62424); test: disruptors of Hoxa13 oligonucleotide interaction – biochemical, fluorescence polarization, labeled oligonucleotide, primary screen (AID 1185); conditions: Hoxa13:DNA binding, 15 min, higher = more signal, called active from +8 up or from −8 down
[5] = blockers of DNA damage checkpoint Chk1 activation – imaging, HeLa, hydroxyurea, phospho-Chk1 antibody, percent positive cells, primary screen (AID 1186); conditions: hydroxyurea-induced phospho-Chk1 immunofluorescence imaging, higher = more signal
[6] = blockers of DNA damage checkpoint Chk1 activation – imaging, HeLa, hydroxyurea, phospho-Chk1 nuclear intensity, primary screen (AID 1187); conditions: hydroxyurea-induced phospho-Chk1 immunofluorescence imaging, higher = more signal

Homeobox protein Hox-A13 (Mus musculus), sequence (Q62424 whole entry, looked up): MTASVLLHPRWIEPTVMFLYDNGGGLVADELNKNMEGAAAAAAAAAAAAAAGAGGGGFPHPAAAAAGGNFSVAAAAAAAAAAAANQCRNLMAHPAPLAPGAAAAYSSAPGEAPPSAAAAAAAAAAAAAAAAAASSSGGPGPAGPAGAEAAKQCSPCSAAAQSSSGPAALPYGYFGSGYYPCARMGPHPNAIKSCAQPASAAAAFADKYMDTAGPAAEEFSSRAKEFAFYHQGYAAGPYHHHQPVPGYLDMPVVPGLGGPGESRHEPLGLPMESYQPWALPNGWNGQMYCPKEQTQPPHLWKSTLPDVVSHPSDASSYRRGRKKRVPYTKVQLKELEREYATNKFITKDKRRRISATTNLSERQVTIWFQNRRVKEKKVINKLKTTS

Compound | composite z-score [1] | composite z-score [2] | z-score [3] | z-score [4] | z-score [5] | z-score [6]
CCCCCCc1nc(Cc2cc(OC)c(OC)c(OC)c2)cc2c1[Si](C(C)C)(C(C)C)OC2 | 0.181 (inactive) | 0.0776 | -2.67 | -3.54 (inactive) | -1.16 (inactive) | -0.743 (inactive)
C[N+](C)(C)CCCCCCNC(=O)[C@@H]1C[C@@H]2C(=O)N3CCC[C@H]3C(=O)N2[C@@H]1c1ccc(O)cc1 | 0.45 (inactive) | 0.723 | 0.0301 | -1.82 (inactive) | -0.265 (inactive) | 0.127 (inactive)
OCCCC1=CC(c2ccc(CN3CCCC3)cc2)N(Cc2cc3c(cc2Br)OCO3)CC1 (centres undefined) | -0.265 (inactive) | -0.3 | -3.05 | -2.68 (inactive) | 0.905 (inactive) | 0.629 (inactive)
C=CCNC(=O)[C@@H]1[C@H]2C(=O)O[C@H](c3ccccc3)[C@H](c3ccccc3)N2[C@H](c2ccccc2OCCO)[C@@]12C(=O)Nc1ccc(C#CCC(C(=O)OC)C(=O)OC)cc12 | 1.56 (inactive) | 0.343 | -2.1 | -3.02 (inactive) | 0.0648 (inactive) | -0.246 (inactive)
COc1ccc([Si](C)(C)[C@@H]2[C@@H](CC(=O)N3CCC[C@H]3CO)O[C@]3(C(=O)N(Cc4cccc(N5C(=O)COc6ccccc65)c4)c4ccccc43)[C@H]2C)cc1 | 0.527 (inactive) | 0.608 | -0.317 | -2.42 (inactive) | -0.167 (inactive) | -0.614 (inactive)
C=CCNC(=O)[C@@H]1[C@H]2C(=O)O[C@H](c3ccccc3)[C@H](c3ccccc3)N2[C@H](c2ccccc2OCCO)[C@@]12C(=O)N(C(=O)OCCOC)c1ccc(C#CC3(O)CCCCCC3)cc12 | 0.99 (inactive) | 0.674 | -2.21 | -2.56 (inactive) | -0.0659 (inactive) | 0.294 (inactive)
CC(C)(C)OC(=O)CC[C@@]1(C(=O)NCC(O)CO)N=C(c2ccc(OCCCO)cc2)O[C@@H]1c1ccccc1CN=[N+]=[N-] (some centres undefined) | -0.246 (inactive) | 0.57 | -0.711 | -5.44 (inactive) | 0.436 (inactive) | 0.71 (inactive)
COC(=O)[C@@H]1N=C(c2ccc(OCCCO)cc2)O[C@@H]1c1ccccc1 | 0.178 (inactive) | 0.759 | -0.641 | -4.34 (inactive) | -0.4 (inactive) | -0.301 (inactive)
C=CCOC(=O)[C@@]1(Cc2ccccc2)C[C@H]2CO[C@H](c3ccc(OC)cc3)N2C1=O | -0.373 (inactive) | -0.0614 | -0.829 | -3.45 (inactive) | -0.0248 (inactive) | -0.386 (inactive)
